Reference: PubChem BioAssay (NCI)
Compounds without any hit were thinned out: in the full panel of roughly 79,000, 15% have a hit. Active and inactive are the calls of the source. Cut-off read from the data, not from the text of the source: active = growth inhibition above about 70%; inactive = the rest.

Columns and labels:
[1] = NCI Yeast Anticancer Drug Screen. Data for the rad52 strain (AID 147);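 note: 0% = growth of vehicle-treated control cultures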; conditions: S. cerevisiae rad52 mutant growth inhibition, stronger effect = higher value
In short: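 Here a repair-compromised yeast strain receives each compound; its growth is then quantified and normalised to vehicle-only controls.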

[2] = NCI Yeast Anticancer Drug Screen. Data for the wt1 strain (AID 149);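 note: 0% = growth of vehicle-treated wt1 cultures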; conditions: S. cerevisiae wt1 strain (SPY 50644) growth inhibition, stronger effect = higher value
In short: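 Measured: growth of wt1 yeast under compound versus vehicle treatment, reported as inhibition.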

[3] = NCI Yeast Anticancer Drug Screen. Data for the rad50EPP+ strain (AID 151);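 note: 0% = growth of vehicle-treated control cultures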; conditions: S. cerevisiae rad50 mutant strain, stronger effect = higher value
In short: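 Read-out is yeast growth inhibition relative to vehicle; cells used were the rad50EPP+ strain.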

[4] = NCI Yeast Anticancer Drug Screen. Data for the mgt1 strain (AID 153); conditions: S. cerevisiae mgt1 mutant growth inhibition, stronger effect = higher value
In short: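 Measured: inhibition of mgt1 yeast growth by compound, normalized to vehicle-treated cultures.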

[5] = NCI Yeast Anticancer Drug Screen. Data for the rad50 strain (AID 155);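 note: 0% = growth of vehicle-only cultures of the same strain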; conditions: S. cerevisiae rad50 strain growth inhibition, stronger effect = higher value
In short: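 Growth of the mutant yeast was measured after compound exposure and referenced to vehicle-treated cultures.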

[6] = NCI Yeast Anticancer Drug Screen. Data for the mec2-1 strain (AID 157); conditions: S. cerevisiae mec2-1 strain, stronger effect = higher value
In short: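 Using mec2-1 yeast: add compound, measure growth, express inhibition versus vehicle-treated cultures.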

[7] = NCI Yeast Anticancer Drug Screen. Data for the rad14 strain (AID 159);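 note: 0% = growth of vehicle-treated control cultures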; conditions: S. cerevisiae rad14 strain growth inhibition, stronger effect = higher value
In short: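 Here, inhibition of yeast growth was measured after compound exposure, using a strain with a genetic defect in DNA damage repair and vehicle-treated cultures as the reference.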

[8] = NCI Yeast Anticancer Drug Screen. Data for the sgs1 mgt1 strain (AID 161);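 note: 0% = growth of cultures given vehicle only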; conditions: S. cerevisiae sgs1 mgt1 strain, stronger effect = higher value
In short: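 Growth of a repair-deficient yeast mutant was monitored after compound treatment and expressed as inhibition relative to vehicle-treated cultures.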

[9] = NCI Yeast Anticancer Drug Screen. Data for the CLN2oe strain (AID 163);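 note: 0% = growth of vehicle-only control cultures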; conditions: S. cerevisiae CLN2oe strain, stronger effect = higher value
In short: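 Whole-cell yeast growth assay. A strain engineered for altered cell-cycle control received compound, and inhibition relative to vehicle-treated cultures was recorded.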

[10] = NCI Yeast Anticancer Drug Screen. Data for the cln2 rad14 strain (AID 165);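 note: 0% = growth equal to vehicle treated cultures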; conditions: S. cerevisiae cln2 rad14 strain, stronger effect = higher value
In short: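 Yeast strain cln2 rad14, bearing defects in cell cycle control and DNA repair, serves as the test system; values reflect growth inhibition compared with vehicle.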

[11] = NCI Yeast Anticancer Drug Screen. Data for the bub3 strain (AID 167); conditions: S. cerevisiae bub3 mutant strain, stronger effect = higher value
In short: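 Whole-cell yeast assay. The mutant strain was incubated with compounds, and growth inhibition was determined by comparison with vehicle-treated cells.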

[12] = NCI Yeast Anticancer Drug Screen. Data for the wt2 strain (AID 169);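 note: 0% = growth of vehicle-treated yeast cultures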; conditions: S. cerevisiae wt2 strain growth inhibition, stronger effect = higher value
In short: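 Treated yeast vs. vehicle-treated yeast: growth inhibition determined.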

[13] = NCI Yeast Anticancer Drug Screen. Data for the mlh1 strain (AID 171);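 note: 0% = growth of vehicle-treated control cultures of the same strain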; conditions: S. cerevisiae mlh1 strain growth inhibition, stronger effect = higher value
In short: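 A yeast strain with a defined genetic lesion serves as the test organism. Cultures receive compound or vehicle, and growth is measured.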

[14] = NCI Yeast Anticancer Drug Screen. Data for the sgs1 strain (AID 173);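 note: 0% = growth of vehicle-only control cultures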; conditions: S. cerevisiae sgs1 mutant, stronger effect = higher value
In short: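 A genetically defined yeast mutant is incubated with the test compound, and its growth is compared to that of the same strain given vehicle.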

[15] = NCI Yeast Anticancer Drug Screen. Data for the mlh1 rad18 strain (AID 175); conditions: S. cerevisiae mlh1 rad18 strain growth inhibition, stronger effect = higher value
In short: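 Steps: expose repair-defective yeast to compound; measure growth; express inhibition against vehicle-treated controls.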

[16] = NCI Yeast Anticancer Drug Screen. Data for the rad18 strain (AID 177); conditions: S. cerevisiae rad18 mutant growth inhibition, stronger effect = higher value
In short: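 Measured value is growth inhibition of a yeast strain bearing a DNA repair alteration, referenced to vehicle-treated cells.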

[17] = at 5.0 µM (retest, dose inferred, filed as 0.5)
[18] = at 50.0 µM (retest, dose inferred, filed as 5.0)

Measured: growth inhibition

CCOC1=C/C(=N\Nc2ccc([N+](=O)[O-])cc2)CCC1
active: [3]; at 11.0 µM 70% | [3]; at 33.0 µM 87% | [7]; at 33.0 µM 73% | [11]; at 50.0 µM 95% | [15]; [18] 87%
inactive: [1]; at 1.2 µM 0% | [1]; at 3.7 µM 8% | [1]; at 11.0 µM 29% | [1]; at 33.0 µM 69% | [1]; at 100.0 µM 26% | [2]; at 1.2 µM 0% | [2]; at 3.7 µM 7% | [2]; at 11.0 µM 9% | [2]; at 33.0 µM 24% | [2]; at 100.0 µM 18% | [3]; at 1.2 µM 3% | [3]; at 3.7 µM 20% | [3]; at 100.0 µM 58% | [4]; at 1.2 µM 3% | [4]; at 3.7 µM 9% | [4]; at 11.0 µM 18% | [4]; at 33.0 µM 22% | [4]; at 100.0 µM 10% | [5]; at 1.2 µM 3% | [5]; at 3.7 µM 10% | [5]; [17] 17% | [5]; at 11.0 µM 22% | [5]; at 33.0 µM 30% | [5]; [18] 51% | [5]; at 50.0 µM 23.4% | [5]; at 100.0 µM 10% | [6]; at 1.2 µM 0% | [6]; at 3.7 µM 5% | [6]; [17] 1% | [6]; at 11.0 µM 19% | [6]; at 33.0 µM 31% | [6]; [18] 67% | [6]; at 50.0 µM 37.9% | [6]; at 100.0 µM 11% | [7]; at 1.2 µM 2% | [7]; at 3.7 µM 9% | [7]; at 11.0 µM 27% | [7]; at 100.0 µM 33% | [8]; [17] 10% | [8]; [18] 21% | [8]; at 50.0 µM 48.6% | [9]; at 1.2 µM -1% | [9]; at 3.7 µM -6% | [9]; at 11.0 µM 21% | [9]; at 33.0 µM 15% | [9]; at 100.0 µM -5% | [10]; [17] 5% | [10]; [18] 10% | [10]; at 50.0 µM 29.5% | [11]; at 1.2 µM -3% | [11]; at 3.7 µM 4% | [11]; [17] -1% | [11]; at 11.0 µM 11% | [11]; at 33.0 µM 15% | [11]; [18] 33% | [11]; at 100.0 µM 18% | [12]; at 1.2 µM -1% | [12]; at 3.7 µM 3% | [12]; at 11.0 µM 7% | [12]; at 33.0 µM 24% | [12]; at 100.0 µM 11% | [13]; at 1.2 µM 0% | [13]; at 3.7 µM 5% | [13]; at 11.0 µM 11% | [13]; at 33.0 µM 17% | [13]; at 100.0 µM 7% | [14]; at 1.2 µM 1% | [14]; at 3.7 µM 3% | [14]; at 11.0 µM 18% | [14]; at 33.0 µM 50% | [14]; at 100.0 µM 20% | [15]; [17] 21% | [15]; at 50.0 µM 41.7% | [16]; at 1.2 µM 4% | [16]; at 3.7 µM 8% | [16]; at 11.0 µM 30% | [16]; at 33.0 µM 62% | [16]; at 100.0 µM 55%
